According to PubChem BioAssay:

System: Human papillomavirus type 1a protein E7 (residues 44-93)
Experiment: small molecules binding HPV E7 44-93 – biochemical, small-molecule microarray, residues 44-93, 635 nm fluorescence, primary screen (AID 1108);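 also: E7 fragment applied at 1 µg/mL in TBST for 1 h at 4 C; score combines spot fluorescence with its signal to noise ratio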
Conditions: fluorescence 635 nm, higher = more signal

| Structure (SMILES) | composite z-score |
| --- | --- |
| O=C1O[C@H](Cc2ccccc2)[C@@H]2[C@H]3C=CCCC=C3CN2[C@H]1Cc1ccc(O)cc1 | -1.94 |
| CN1C(=O)[C@@H]2[C@@H](CC(COc3ccccc3)=C3[C@@H](CCc4ccccc4)OB(O)C[C@@H]32)C1=O | -0.0599 |
| CCOC(=O)C[C@H]1[C@H](OC(=O)Cc2ccc3c(c2)OCO3)[C@@H](NC(=O)Cc2ccc(OC)cc2)c2cc(OCCCO)ccc2N1C(=O)Cc1ccc(OC)cc1 | 0.221 |
| CN(C)CCCNC(=O)[C@@]1(Cc2ccccc2I)c2ccccc2C(=O)N(C2CCCCC2)[C@H]1c1ccc(CO)cc1 | 0.664 |
| CCCCC(=C=CC[C@H](O)c1ccc(CO)o1)CCO | 0.906 |
| COC(=O)[C@@]1(Cc2ccc(F)cc2)[C@H]2c3cc(C(=O)N(C)C)n(C)c3C[C@H]2CN1C(=O)c1ccccc1 | 0.0469 |
| CC1CC/C=C\[C@H]2OC34C=CCN(c5ccc(Cl)cc5)C(=O)[C@H]3N(CCCCCCO)C(=O)[C@]4(C)C2C(=O)O1 (stereo not given in full) | 0.0258 |
| O=C1C[C@]2(c3ccc([N+](=O)[O-])cc3)C(=O)N(C3CC3)c3cc(CO)ccc3[C@H]2N1C1CCCCC1 | 0.481 |
| CCCC[C@H]1C[C@@H]1[C@@H]1N(C(C)=O)[C@H](c2cccc(OC)c2)CC12CC2 | -0.223 |
| Cc1ccc(S[C@]2(C(=O)NCC(F)(F)F)CC(=O)N(Cc3ccccc3C(F)(F)F)[C@@H]2c2ccc(CO)cc2)cc1 | -0.654 |
| Cc1ccc(S[C@]2(C(=O)NCCCN(C)C)CC(=O)N(C3Cc4ccccc4C3)[C@@H]2c2ccc(CO)cc2I)cc1 | 0.257 |
| N#Cc1ccc(C(O)C2C=CC3C(=O)NC(=O)C3N2Nc2ccc(Cl)cc2Cl)cc1 (stereo not given) | 0.544 |
| O=C1O[C@@H](c2ccccc2)[C@@H](c2ccccc2)N2[C@@H](c3ccccc3OCCO)[C@]3(C(=O)Nc4ccc(C#CCCO)cc43)[C@@H](C(=O)NC[C@H](O)c3ccccc3)[C@H]12 | 1.49 |
| COc1ccc([Si](C)(C)[C@@H]2[C@@H](CC(=O)N3Cc4ccccc4C[C@H]3CO)O[C@]3(C(=O)N(Cc4ccc(N5CCOC5=O)cc4)c4ccccc43)[C@H]2C)cc1 | 0.225 |
| COc1ccccc1CN1C(=O)c2ccccc2[C@](Cc2ccccc2I)(C(=O)NCC(C)C)[C@@H]1c1ccc(CO)cc1 | -0.237 |
| CC(C)(C)OC(=O)CC[C@@]1(C(=O)NCCN2CCOCC2)N=C(c2ccc(OCCCO)cc2)O[C@@H]1c1ccccc1CN=[N+]=[N-] | 1.02 |
| CC(C)=CCCC(C)=CC(O)C1C=CC2C(=O)NC(=O)C2N1Nc1ccccn1 (stereo not given) | 1.13 |
| CC(C)N1C(=O)c2ccccc2[C@](C)(C(=O)NCC(F)(F)F)[C@@H]1c1ccc(CO)cc1 | -0.39 |

| Structure (SMILES) | composite z-score |
| --- | --- |
| Cc1ccc(S[C@]2(C(=O)NCc3ccccc3)CC(=O)N(Cc3ccccc3C(F)(F)F)[C@@H]2c2ccc(CO)cc2)cc1 | -0.0905 |
| Cc1ccccc1C(O)C1C=CC2C(=O)N(c3ccccc3)C(=O)C2N1Nc1ccccc1 (stereo not given) | 0.0932 |
| O=C1OCCC=C[C@H]2OC34C=CCN(c5ccc6ccccc6c5)C(=O)[C@H]3N(CCO)C(=O)[C@@H]4C12 (stereo not given in full) | -0.988 |
| COCCCNC(=O)[C@@H]1c2ccccc2C(=O)N(Cc2ccc(OC(F)(F)F)cc2)[C@H]1c1ccc(CO)cc1 | 1.1 |
| CCC(CC)C(O)C1C=CC2C(=O)N(c3ccccc3)C(=O)C2N1Nc1ccccc1F (stereo not given) | 1.2 |
| C=C1C(=O)C=C2CN(C(=O)c3ccccc3)[C@@](Cc3ccc(OC)cc3)(C(=O)OC)[C@@H]12 | 1.43 |
| O=C(NC1CC1)[C@@H]1c2ccccc2C(=O)N(Cc2cc(C(F)(F)F)cc(C(F)(F)F)c2)[C@H]1c1ccc(CO)cc1 | 1.35 |
| COC(=O)c1cccc([C@H]2OC(=CC(=O)OC(C)C)C[C@@H](c3cccc(C(=O)OC)c3)O2)c1 | 1.43 |
| COc1cc(C(O)C2C=CC3C(=O)N(c4ccccc4)C(=O)C3N2Nc2ccccc2F)cc(OC)c1OC (stereo not given) | 1.48 |
| COCCOC(=O)N1C(=O)[C@@]2(c3cc(C#CCC(C(=O)OC)C(=O)OC)ccc31)[C@H](c1ccc(O)cc1)N1[C@H](c3ccccc3)[C@H](c3ccccc3)OC(=O)[C@H]1[C@@H]2C(=O)Nc1nc2ccccc2s1 | 1.11 |
| COc1ccc([Si](C)(C)[C@@H]2[C@@H](CC(=O)N(CCO)Cc3ccccc3)O[C@]3(C(=O)N(Cc4ccc(N5C(=O)c6cccc7cccc5c67)cc4)c4ccccc43)[C@H]2C)cc1 | 0.749 |
| C[C@@H]1ON(c2ccc(I)cc2)[C@H](c2cccc(NC(=O)OCC3c4ccccc4-c4ccccc43)c2)[C@H]1C(=O)N1C(=O)OC[C@H]1Cc1ccccc1 | 0.531 |
| COCCOC(=O)N1C(=O)[C@@]2(c3cc(C#CCC(C(=O)OC)C(=O)OC)ccc31)[C@H](C(=O)Nc1nc3ccccc3s1)[C@H]1C(=O)O[C@H](c3ccccc3)[C@H](c3ccccc3)N1[C@@H]2c1ccc(O)cc1 | 1.42 |
| COc1ccc(C(O)C2C=CC3C(=O)N(c4ccccc4)C(=O)C3N2Nc2ccc([N+](=O)[O-])cc2)c2ccccc12 (stereo not given) | 1.45 |
| COc1ccc(C(=O)Nc2ccc3c(c2)[C@@]2(O[C@H](CCO)[C@@H]([Si](C)(C)c4ccc(OC)cc4)[C@@H]2C)C(=O)N3Cc2ccccc2)cc1 | 1.28 |
| [N-]=[N+]=Nc1ccccc1[C@@H]1OC(c2ccc(OCCCO)cc2)=N[C@]1(CCS(=O)(=O)c1ccccc1)C(=O)NCC(O)CO (stereo not given in full) | 0.535 |
| COC(=O)[C@@]1(Cc2ccccc2)[C@H]2c3cc(C(=O)N(C)C)n(Cc4ccc(S(C)(=O)=O)cc4)c3C[C@H]2CN1C(=O)c1ccccc1 | -1.1 |
